According to PubChem BioAssay (EPA / NIEHS):
Active and inactive are the calls of the source. How the source made its calls: active means hit-call score of the fitted dose curve at least 0.9, where 1 is the maximum; inactive means score below 0.9.

Legend:
Details in all cases: mRNA level, 48 h; actives raise or lower the signal
[1] = read-out: Apolipoprotein A-V (APOA5) gene, APOA5 (gene 116519); experiment: LTEA_HepaRG_APOA5: Life Technologies and Expression Analysis (LTEA) Assay for Apolipoprotein A-V (APOA5) gene using HepaRG (AID 2283474)
Summary of the method: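 Concentration-response of APOA5 expression in HepaRG: eight half-log doses to 100 uM, 48 h, qRT-PCR normalized to ACTB/GAPDH/POLR2A, bidirectional fitting with 0.5% DMSO as baseline.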

[2] = read-out: Apoptosis regulator Bcl-2 (Homo sapiens) (UniProt P10415); experiment: LTEA_HepaRG_BCL2: Life Technologies and Expression Analysis (LTEA) Assay for Bcl-2 gene using HepaRG (AID 2283475);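 further: BCL2 transcript by TaqMan qRT-PCR normalised to ACTB GAPDH and POLR2A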
Summary of the method: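 Plated human HepaRG cells are exposed to test chemicals for 48 h across eight concentrations from 100 uM downward in half-log steps (0.5% DMSO). BCL2 expression is then measured by qRT-PCR with housekeeping normalisation and fitted bidirectionally against vehicle.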

[3] = read-out: Bcl-2 (BID) gene, BID (gene 637); experiment: LTEA_HepaRG_BID: Life Technologies and Expression Analysis (LTEA) Assay for Bcl-2 (BID) gene using HepaRG (AID 2283476)
Summary of the method: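 Cells are plated, cultured 48 h, switched to serum-free induction medium, then dosed 48 h (100 uM top, half-log steps, 0.5% DMSO). RNA is isolated and BID expression read by qRT-PCR.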

[4] = read-out: Caspase-3 (Homo sapiens) (UniProt P42574); experiment: LTEA_HepaRG_CASP3: Life Technologies and Expression Analysis (LTEA) Assay for cysteine-aspartic acid protease (CASP3) using HepaRG (AID 2283477)
Summary of the method: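 Transcript-level assay: CASP3 mRNA in human HepaRG after 48 h treatment, eight half-log concentrations from 100 uM in 0.5% DMSO, quantified by qRT-PCR.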

[5] = read-out: Cytochrome P450 (CYP24A1), CYP24A1 (gene 1591); experiment: LTEA_HepaRG_CYP24A1: Life Technologies and Expression Analysis (LTEA) Assay for Cytochrome P450 (CYP24A1) using HepaRG (AID 2283478)
Summary of the method: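 Gene expression of CYP24A1 by TaqMan qRT-PCR in HepaRG after 48 h treatment, highest concentration 100 uM; activity fitted in both directions relative to DMSO vehicle.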

[6] = read-out: Cytochrome P450 (CYP1A2), CYP1A2 (gene 1544); experiment: LTEA_HepaRG_CYP1A2: Life Technologies and Expression Analysis (LTEA) Assay for Cytochrome P450 (CYP1A2) using HepaRG (AID 2283479);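 on AC50: TaqMan qRT-PCR transcript level normalized to ACTB GAPDH and POLR2A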
Summary of the method: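 In duplicate wells, HepaRG cultures maintained in 0.5% DMSO were treated 48 h across an 8-point, half-log series topping at 100 uM; phenobarbital (1 mM) served as induction control. Expression was read by qRT-PCR.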

[7] = read-out: cysteine-aspartic acid protease (CASP8), CASP8 (gene 841); experiment: LTEA_HepaRG_CASP8: Life Technologies and Expression Analysis (LTEA) Assay for cysteine-aspartic acid protease (CASP8) using HepaRG (AID 2283480)
Summary of the method: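 Concentration-response in duplicate up to 100 uM (half-log steps, 0.5% DMSO) on differentiated HepaRG cultures for 48 h. Expression change of CASP8 mRNA is determined by TaqMan qRT-PCR with housekeeping-gene normalization.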

[8] = read-out: Cytochrome P450 (CYP2B6), CYP2B6 (gene 1555); experiment: LTEA_HepaRG_CYP2B6: Life Technologies and Expression Analysis (LTEA) Assay for Cytochrome P450 (CYP2B6) using HepaRG (AID 2283481)
Summary of the method: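 Human HepaRG, 48 h dosing, 0.5% DMSO vehicle, top dose 100 uM. CYP2B6 transcript by qRT-PCR, housekeeping-normalized, bidirectional curve fit.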

[9] = read-out: Cytochrome P450 2C19 (Homo sapiens) (UniProt P33261); experiment: LTEA_HepaRG_CYP2C19: Life Technologies and Expression Analysis (LTEA) Assay for CYP2C19 using HepaRG (AID 2283482)
Summary of the method: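 Endpoint: CYP2C19 mRNA change, bidirectional fit vs 0.5% DMSO. Cells: HepaRG, 48 h exposure, eight-point series topping at 100 uM. Quantitation: qRT-PCR normalized to ACTB, GAPDH, POLR2A.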

[10] = read-out: CYP2C9 (gene 1559); experiment: LTEA_HepaRG_CYP2C9: Life Technologies and Expression Analysis (LTEA) Assay for CYP2C9 using HepaRG (AID 2283484)
Summary of the method: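 Eight-point concentration-response (highest 100 uM, half-log dilutions) in HepaRG cells for 48 h; CYP2C9 expression by qRT-PCR normalized to ACTB, GAPDH, POLR2A. Bidirectional fit, DMSO baseline.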

[11] = read-out: CYP2E1 (gene 1571); experiment: LTEA_HepaRG_CYP2E1: Life Technologies and Expression Analysis (LTEA) Assay for CYP2E1 using HepaRG (AID 2283485)
Summary of the method: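 Readout is qRT-PCR of CYP2E1 mRNA, normalized to three housekeeping genes and fitted bidirectionally against 0.5% DMSO. HepaRG cells were dosed 48 h at eight concentrations, highest 100 uM with half-log dilutions.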

[12] = read-out: CYP4A11 (gene 1579); experiment: LTEA_HepaRG_CYP4A11: Life Technologies and Expression Analysis (LTEA) Assay for CYP4A11 using HepaRG (AID 2283486)
Summary of the method: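 Human hepatic HepaRG cultures receive duplicate 48 h exposures across a concentration-response series topping at 100 uM. Expression changes in CYP4A11 are measured by qRT-PCR relative to DMSO controls.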

[13] = read-out: Cytochrome P450 3A4 (Homo sapiens) (UniProt P08684); experiment: LTEA_HepaRG_CYP3A4: Life Technologies and Expression Analysis (LTEA) Assay for CYP3A4 using HepaRG (AID 2283487)
Summary of the method: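 HepaRG, 48 h exposure, 8-pt CRC from 100 uM (half-log), 0.5% DMSO, duplicates; serum-free induction medium. Readout: CYP3A4 mRNA, qRT-PCR, ACTB/GAPDH/POLR2A normalization. Bidirectional fit vs DMSO.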

[14] = read-out: DNA damage-inducible transcript 3 (DDIT3), DDIT3 (gene 1649); experiment: LTEA_HepaRG_DDIT3: Life Technologies and Expression Analysis (LTEA) Assay for DNA damage-inducible transcript 3 (DDIT3) using HepaRG (AID 2283488)
Summary of the method: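 Cells are human HepaRG liver cells treated for 48 h with eight half-log concentrations up to 100 uM in 0.5% DMSO. Transcript levels come from qRT-PCR normalized to three housekeeping genes, with activity fitted in both directions relative to vehicle.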

[15] = read-out: Pro-epidermal growth factor (Homo sapiens) (UniProt P01133); experiment: LTEA_HepaRG_EGF: Life Technologies and Expression Analysis (LTEA) Assay for Epidermal growth factor (EGF) using HepaRG (AID 2283489)
Summary of the method: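 Concentration-response mRNA assay: HepaRG cells dosed 48 h (max 100 uM, 0.5% DMSO), EGF measured by qRT-PCR and normalized to ACTB/GAPDH/POLR2A.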

[16] = read-out: Ezrin (EZR), EZR (gene 7430); experiment: LTEA_HepaRG_EZR: Life Technologies and Expression Analysis (LTEA) Assay for Ezrin (EZR) using HepaRG (AID 2283491)
Summary of the method: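 Read-out is EZR transcript level by qRT-PCR, normalized to three housekeeping genes and fitted bidirectionally against the DMSO control. Human HepaRG cells received test chemicals for 48 h at eight half-log concentrations up to 100 uM in 0.5% DMSO.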

[17] = read-out: Cytochrome P450 3A7 (Homo sapiens) (UniProt P24462); experiment: LTEA_HepaRG_CYP3A7: Life Technologies and Expression Analysis (LTEA) Assay for CYP3A7 using HepaRG (AID 2283492)
Summary of the method: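 qRT-PCR of CYP3A7 in HepaRG lysates after 48 h treatment; concentration-response (8 points, max 100 uM) analysed bidirectionally relative to 0.5% DMSO controls.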

[18] = read-out: CYP3A5 (gene 1577); experiment: LTEA_HepaRG_CYP3A5: Life Technologies and Expression Analysis (LTEA) Assay for CYP3A5 using HepaRG (AID 2283493)
Summary of the method: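 Human HepaRG hepatic cells receive 48 h chemical treatment at eight concentrations (half-log steps from 100 uM) in 0.5% DMSO. Expression of CYP3A5 is quantified by Fluidigm qRT-PCR and normalized to three reference genes.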

[19] = read-out: CYP2C8 (gene 1558); experiment: LTEA_HepaRG_CYP2C8: Life Technologies and Expression Analysis (LTEA) Assay for CYP2C8 using HepaRG (AID 2283483)
Summary of the method: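 This is a transcriptional endpoint in HepaRG cultures: 48 h exposure, highest concentration 100 uM. CYP2C8 mRNA is quantified by TaqMan qRT-PCR.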

[20] = read-out: Early growth response protein 1 (EGR1) transcription factor, EGR1 (gene 1958); experiment: LTEA_HepaRG_EGR1: Life Technologies and Expression Analysis (LTEA) Assay for Early growth response protein 1 (EGR1) transcription factor using HepaRG (AID 2283490)
Summary of the method: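 EGR1 expression change in human HepaRG after 48 h chemical exposure, assessed by housekeeping-normalized qRT-PCR; concentration-response up to 100 uM, fitted in both directions against DMSO controls.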

Measured: AC50

Cytochrome P450 3A7 (Homo sapiens), sequence (P24462 whole entry, looked up): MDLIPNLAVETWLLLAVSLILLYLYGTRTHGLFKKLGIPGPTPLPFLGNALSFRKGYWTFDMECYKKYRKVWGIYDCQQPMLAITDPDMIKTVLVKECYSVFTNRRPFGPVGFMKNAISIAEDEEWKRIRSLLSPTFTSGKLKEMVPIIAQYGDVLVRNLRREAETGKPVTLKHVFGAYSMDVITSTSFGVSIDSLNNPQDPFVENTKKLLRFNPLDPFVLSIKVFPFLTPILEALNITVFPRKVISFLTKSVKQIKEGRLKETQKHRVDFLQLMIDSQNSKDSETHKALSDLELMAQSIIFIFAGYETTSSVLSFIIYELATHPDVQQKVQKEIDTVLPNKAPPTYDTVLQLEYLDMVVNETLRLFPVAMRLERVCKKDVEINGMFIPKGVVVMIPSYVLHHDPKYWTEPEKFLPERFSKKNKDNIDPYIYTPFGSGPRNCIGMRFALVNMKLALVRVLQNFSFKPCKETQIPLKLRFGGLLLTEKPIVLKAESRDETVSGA
Cytochrome P450 3A4 (Homo sapiens), sequence (P08684 whole entry, looked up): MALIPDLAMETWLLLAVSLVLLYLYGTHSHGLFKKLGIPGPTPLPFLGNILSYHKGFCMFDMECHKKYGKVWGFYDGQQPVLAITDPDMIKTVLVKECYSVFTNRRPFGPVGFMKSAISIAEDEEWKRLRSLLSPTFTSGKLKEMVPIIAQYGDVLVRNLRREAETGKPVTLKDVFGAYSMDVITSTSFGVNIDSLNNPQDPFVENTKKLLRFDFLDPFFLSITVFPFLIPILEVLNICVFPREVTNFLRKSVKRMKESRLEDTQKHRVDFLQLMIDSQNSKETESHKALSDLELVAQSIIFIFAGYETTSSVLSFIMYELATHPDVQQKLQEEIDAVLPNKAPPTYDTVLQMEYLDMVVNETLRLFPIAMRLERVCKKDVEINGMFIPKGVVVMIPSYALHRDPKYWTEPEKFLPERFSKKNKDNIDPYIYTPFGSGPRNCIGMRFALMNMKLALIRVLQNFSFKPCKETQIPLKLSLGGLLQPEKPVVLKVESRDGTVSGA
Cytochrome P450 2C19 (Homo sapiens), sequence (P33261 whole entry, looked up): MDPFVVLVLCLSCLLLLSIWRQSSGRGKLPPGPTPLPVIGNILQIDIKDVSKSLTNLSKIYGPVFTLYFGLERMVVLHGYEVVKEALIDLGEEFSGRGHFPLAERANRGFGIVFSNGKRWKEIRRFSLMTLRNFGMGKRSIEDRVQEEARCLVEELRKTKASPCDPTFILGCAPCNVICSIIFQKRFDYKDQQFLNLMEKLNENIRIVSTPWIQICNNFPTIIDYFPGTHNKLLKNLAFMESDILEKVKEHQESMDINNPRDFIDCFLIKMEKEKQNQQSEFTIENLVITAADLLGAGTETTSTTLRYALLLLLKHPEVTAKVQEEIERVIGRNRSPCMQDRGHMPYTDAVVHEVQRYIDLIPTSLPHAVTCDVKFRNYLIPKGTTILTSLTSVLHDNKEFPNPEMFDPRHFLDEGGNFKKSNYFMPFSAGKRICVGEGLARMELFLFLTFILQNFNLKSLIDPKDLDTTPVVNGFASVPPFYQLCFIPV
Apoptosis regulator Bcl-2 (Homo sapiens), sequence (P10415 whole entry, looked up): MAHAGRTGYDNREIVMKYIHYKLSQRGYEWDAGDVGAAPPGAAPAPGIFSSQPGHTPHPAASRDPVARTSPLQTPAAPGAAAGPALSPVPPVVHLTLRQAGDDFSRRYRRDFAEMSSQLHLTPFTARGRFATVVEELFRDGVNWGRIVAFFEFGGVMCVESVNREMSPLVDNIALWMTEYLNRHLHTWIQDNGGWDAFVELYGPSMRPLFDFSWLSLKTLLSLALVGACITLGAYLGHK
Caspase-3 (Homo sapiens), sequence (P42574 whole entry, looked up): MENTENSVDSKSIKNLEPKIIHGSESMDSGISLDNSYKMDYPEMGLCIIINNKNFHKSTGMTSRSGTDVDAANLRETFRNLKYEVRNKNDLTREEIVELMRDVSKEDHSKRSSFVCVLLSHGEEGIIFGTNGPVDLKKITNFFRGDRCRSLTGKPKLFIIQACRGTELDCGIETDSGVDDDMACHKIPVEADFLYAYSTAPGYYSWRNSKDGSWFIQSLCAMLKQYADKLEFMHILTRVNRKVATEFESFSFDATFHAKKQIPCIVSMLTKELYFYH

CCNc1nc(Cl)nc(NC(C)(C)C#N)n1
inactive: [1] | [2] | [3] | [4] | [5] | [6] | [7] | [10] | [14] | [15] | [16] | [18]
active: [8] 1.68 µM | [9] 12.4 µM | [11] 13.2 µM | [12] 39.9 µM | [13] 4.42 µM | [17] 1.77 µM

CN(C)NC(=O)CCC(=O)O
inactive: [1] | [2] | [3] | [4] | [5] | [6] | [7] | [8] | [9] | [19] | [10] | [11] | [12] | [13] | [14] | [15] | [20] | [16] | [17] | [18]

CSc1nc(NC(C)C)nc(NC(C)C)n1
active: [1] 50 µM | [8] 1.31 µM | [9] 1.96 µM | [10] 85.9 µM | [11] 39.1 µM | [12] 31 µM | [13] 1.46 µM | [17] 1.17 µM
inactive: [2] | [3] | [4] | [5] | [6] | [7] | [14] | [15] | [16] | [18]

CNC(=O)ON=C(C)SC
inactive: [1] | [2] | [3] | [4] | [5] | [6] | [7] | [8] | [9] | [10] | [11] | [12] | [13] | [14] | [15] | [16] | [17] | [18]

CC[C@H](C)[C@H]1O[C@]2(C=C[C@@H]1C)C[C@@H]1C[C@@H](C/C=C(\C)[C@@H](O[C@H]3C[C@H](OC)[C@@H](O[C@H]4C[C@H](OC)[C@@H](NC)[C@H](C)O4)[C@H](C)O3)[C@@H](C)/C=C/C=C3\CO[C@@H]4[C@H](O)C(C)=C[C@@H](C(=O)O1)[C@]34O)O2
active: [3] 25 µM | [8] 11.6 µM | [9] 12.6 µM | [11] 5.32 µM | [12] 11.7 µM | [13] 23.1 µM | [14] 13.1 µM | [15] 81.5 µM | [20] 29 µM | [16] 79.5 µM | [17] 19.9 µM | [18] 22.7 µM
inactive: [1] | [2] | [4] | [5] | [6] | [7] | [10]

CCCOc1nn(C(=O)NS(=O)(=O)c2ccccc2C(=O)OC)c(=O)n1C
inactive: [1] | [2] | [3] | [4] | [5] | [6] | [7] | [8] | [19] | [10] | [11] | [12] | [13] | [14] | [15] | [20] | [16] | [17] | [18]

CCCCN(CC)c1c([N+](=O)[O-])cc(C(F)(F)F)cc1[N+](=O)[O-]
active: [6] 35.8 µM | [8] 32 µM | [9] 50 µM | [13] 23.2 µM
inactive: [1] | [2] | [3] | [4] | [5] | [7] | [10] | [11] | [12] | [14] | [15] | [20] | [16] | [17] | [18]
